Bioassay records deposited in PubChem by National Center for Advancing Translational Sciences (NCATS).
ATXN2 expr inh: ATXN2 expression inhibition | 360,000 tested, 0.72% active | HEK-293 ATXN2-luciferase reporter, luminescence, 24 h | AID 1745845 | Potency, µM (series often up to 57 µM), for inactives: top-dose activity change, negative = inhibition, usual class: inhibitors; note: potency is the fitted concentration of half-maximal effect; % is set by controls: 0 for no effect and ±100 for the full control effect; nearly all actives have a fitted effect of over 55% in size
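qHTS (up to 57 uM final) was run with 24 h compound exposure of reporter cells at 37 °C. Each well was multiplexed: SteadyGlo luminescence measured ATXN2-luciferase expression after a fluorogenic Gly-Phe-AFC viability readout (25 uM final).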
DRD3 agonist: agonists of human D3 dopamine receptor. max activation, %. P35462. 410,000 tested, 0.58% active. AID 652048. D3R DiscoveRx beta-arrestin cells, luminescence, 90 min; in the data active = max activation above about 30%; note: 0% is about no effect
Target sequence (P35462 whole entry, looked up): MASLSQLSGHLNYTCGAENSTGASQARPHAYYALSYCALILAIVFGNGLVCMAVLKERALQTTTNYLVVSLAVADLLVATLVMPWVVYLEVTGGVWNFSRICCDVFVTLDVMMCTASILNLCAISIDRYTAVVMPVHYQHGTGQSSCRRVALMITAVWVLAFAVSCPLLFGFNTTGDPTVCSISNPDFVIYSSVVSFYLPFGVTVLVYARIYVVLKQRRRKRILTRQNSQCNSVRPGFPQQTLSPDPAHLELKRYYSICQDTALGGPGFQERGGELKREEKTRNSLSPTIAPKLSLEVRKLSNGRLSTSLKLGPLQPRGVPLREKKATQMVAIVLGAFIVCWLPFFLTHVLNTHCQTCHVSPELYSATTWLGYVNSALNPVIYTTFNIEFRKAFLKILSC
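Agonist mode: compounds and dopamine controls were applied to plated cells for 90 min at 37 degrees C after an overnight attachment at 1500 cells/well. Luminescent read-out followed 30 - 60 minutes at room temperature with DiscoveRx detection reagent.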
TGFb inhibitor: inhibitors of TGF-b signaling | 410,000 tested, 1.2% active | Potency, µM (top dose mostly 46.1 µM), without a hit: at the top dose activity, negative = inhibition, most hits filed as inhibitors | HepG2 CAGA-GFP TGF-b/SMAD3 reporter, GFP fluorescence, 18 h; TGF-beta stimulated, 500 pg/mL final | AID 588855; note: potency is the fitted concentration of half-maximal effect; % is set by controls: 0 for no effect and ±100 for the full control effect; nearly all actives have a fitted effect of over 65% in size
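GFP signal (ex488/em500-530) from TGF-beta-stimulated HEPG2 CAGA-GFP cells, 500 pg/mL final, 18 h at 37 degrees C in DMEM plus 1% FBS, normalized to unstimulated and DMSO-stimulated controls.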
S2 tox: viability counter-screen for ATXN expression inhibitors; 400,000 tested, 0.49% active; Potency, µM (highest dose often 56.7 µM), usual class: cytotoxic; S2 cells (HEK-293 line with an ATXN2-luciferase reporter) viability, CellTiter-Fluor protease fluorescence, 24 h; AID 651635; note: potency is the fitted concentration of half-maximal effect; nearly all actives have a fitted effect of over 40% in size
DRD3 antagonist: blocks the human D3 dopamine receptor. P35462. D3R cells, DiscoveRx beta-arrestin luminescence, antagonist mode; stronger effect = lower value. max response, negative = inhibition, %. 360,000 tested, 2.5% active. AID 652054; in the data active = max response below about -50%; inconclusive = no clear call, values can overlap the other calls; note: % is set by controls: 0 for no effect and ±100 for the full control effect
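Cells plated overnight at 1500 cells/well, then exposed to library compounds with dopamine controls for 90 minutes at 37 degrees C. DiscoveRx reagent added for 30–60 minutes at room temperature; luminescence read, quantitative HTS format.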
HepG2 viability: kills HepG2 cells in TGF-b inhibitor counter-screen; HepG2 CAGA-GFP viability, ATP luminescence, 18 h; Potency, µM (series often up to 46.1 µM), for inactives: top-dose activity change, negative = cytotoxicity, usual class: cytotoxic; 410,000 tested, 0.76% active; note: potency is the fitted concentration of half-maximal effect
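HepG2 CAGA-GFP cells (1000/well, DMEM with 1% FBS) received compound, then TGF-beta at 500 pg/mL final, and were incubated 18 hours at 37 degrees C. Viability was read by CellTiter-Glo luminescence. Media-only wells were set as complete cell-killing and DMSO as no toxicity.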
Starred values were filed as active, the others as inactive; i = inactive; ? = inconclusive; / = not tested or not shown. Rows were chosen to be rich in hits. Some 4.7% of all compounds tested hit in one or more screens of this group. Unless noted, calls come from the whole dose curve; as a rule, active = well fitted curve in the direction sought with a large enough effect; inconclusive = small, poorly fitted or top-dose-only effect, or another doubt; inactive = no such curve, though single readings can be large; an effect the other way counts as inactive or inconclusive.

SMILES	ATXN2 expr inh	DRD3 agonist	TGFb inhibitor	S2 tox	DRD3 antagonist	HepG2 viability
CC(C)(C)c1cc(CN2CCN(CCO)CC2)cc(C(C)(C)C)c1O	-6.3%	-32.6	?	i	-81.8*	2.6%
COc1ccc(C(=O)NCCS(=O)(=O)NC2CCCC2)cc1	-7.6%	-17.7	11.1%	i	-10.9	1.9%
CCc1ccc(CNC(=O)c2ccc3nc(SCc4ccc(F)cc4)n(C)c3c2)cc1	-14.1%	-6.9	?	i	/	-30.1%
Fc1ccccc1N1CCN(Cc2cnc(Cl)s2)CC1	16.2%	49.7*	17.1%	i	-20.6	-16.3%
CCOC(=O)[C@]12CCCC=C1N(Cc1cccc3ccccc13)C(=O)[C@H](CC(=O)NCc1cccc3ccccc13)C2	4.6%	-0.8	/	i	18.6	/
CC(C)C[C@H](NC(=O)c1nc[nH]c1C(=O)N[C@@H](CCCCN)C(=O)OC(C)(C)C)C(=O)OC(C)(C)C	1.3%	2.3	-3.5%	i	-12.0	-8.9%
O=[N+]([O-])c1ccc(/C=N/n2c(COc3ccccc3)n[nH]c2=S)cc1	-10.6%	-2.6	0.4%	i	-89.7*	-16.6%
NC(c1csc(NC(=O)Nc2ccccc2Cl)n1)C1CCCCC1 (configuration not stated)	-20.8%	58.4*	?	i	-27.6	-89.0%
Cc1onc(-c2ccccc2Cl)c1C(=O)NCc1ccccn1	1.1%	1.6	-11.9%	i	-58.1*	3.1%
COc1ccccc1Cc1c(-c2ccc(OC)c(OC)c2)nc2ccc(C)cn12	0.0%	7.1	?	22.4µM*	48.3	-18.6%
O=C(Cc1cccc([N+](=O)[O-])c1)NCc1nc2cccnc2n1Cc1ccc(F)cc1	/	-19.9	-23.5%	/	/	-10.1%
Cc1cccnc1-c1cccc2c1OC(CNC(=O)C(=O)c1ccccc1)C2 (configuration not stated)	/	/	/	i	/	/
Cc1ccc(C(=O)Nc2nc(C(N)Cc3ccc(C(F)(F)F)cc3)cs2)cc1 (configuration not stated)	?	3.8	?	/	12.4	17.8µM*
CCCNC(=O)C1(C)CCN(Cc2csc3ccccc23)C1 (configuration not stated)	0.3%	-15.9	25.7%	?	-26.4	-4.3%
COc1ccc(CNC(=O)CC(c2ccc(OC)c(OC)c2)N2Cc3ccccc3C2=O)cc1 (configuration not stated)	-2.3%	0.9	7.9%	i	/	-10.5%
O=C(NC(c1ccc(Cl)cc1)c1cnccn1)C1CCN(CCCc2ccccc2)CC1 (configuration not stated)	-8.1%	-17.6	0.6%	i	-1.2	-35.6%
Cn1c(NCc2ccncc2)nc2cc(-c3ccsc3)sc2c1=O	1.4%	1.8	?	i	15.6	0.7%
Cc1ccc(C(=O)C2CCN(CC(=O)Nc3ccc(N(C)C)cc3)CC2)cc1	-14.7%	-63.2	4.0%	i	-81.9*	-19.1%
Cc1ccccc1OCC(O)Cn1c2ccccc2c2ccccc21 (configuration not stated)	-19.1%	45.6*	?	i	43.6	-104.7%
CCOc1ccc(S(=O)(=O)Nc2ccc3oc(C)c(C(=O)OCCOC)c3c2)cc1	-31.8%	-1.9	?	?	/	-17.1%
OC[C@H]1O[C@@H](OCCc2ccc(O)cc2)[C@H](O)[C@@H](O)[C@H]1O	-17.9%	/	/	i	/	/
Cc1ccc(/C=N/Nc2cc(C)nc(NCc3ccccc3)n2)cc1	-30.4%	-0.9	?	i	-6.4	12.6µM*
C[C@H](NC(=O)c1nc[nH]c1C(=O)N[C@@H](Cc1ccccc1)C(=O)OCc1ccccc1)C(=O)OCc1ccccc1	5.2%	7.8	?	i	-28.5	-32.4%
Cc1cc(Br)ccc1NC(=O)c1c(C)oc2ncnc(N3CCCCC3)c12	-23.6%	-8.3	-22.3%	?	/	0.5%
CC(=O)c1ccc(NC(=O)CN2CCC(C(=O)c3ccc(F)cc3)CC2)cc1	0.3%	-15.8	-2.5%	i	?	7.2%
SMILES	ATXN2 expr inh	DRD3 agonist	TGFb inhibitor	S2 tox	DRD3 antagonist	HepG2 viability
COc1c(Br)cc(/C=N/n2c(-c3ccccc3)n[nH]c2=S)c(O)c1Br	/	-4.2	-11.9%	/	-27.3	2.9%
CSc1ncnc2c1ncn2CCCNC1CCN(Cc2ccccc2)CC1	-26.4%	-2.2	3.9%	i	9.5	-1.7%
N#CC(NC(=O)OCc1ccccc1)c1ccccc1 (configuration not stated)	4.9%	-17.5	-24.4%	i	-54.3*	2.9%
Cn1c(Nc2ccc(C(F)(F)F)cc2)nc2cc(Oc3ccnc(-c4ncc(C(F)(F)F)[nH]4)c3)ccc21	-19.0%	/	/	/	/	/
O=C(NCCC1CCCCN1S(=O)(=O)c1ccccc1)C(=O)Nc1ccc(F)cc1 (configuration not stated)	-15.4%	-4.5	-0.8%	?	-17.2	-9.4%
CN(C)c1ccc(P(=O)(CC(=O)N/N=C/c2ccc(C#N)cc2)OCCCl)cc1 (configuration not stated)	-25.9%	-25.4	-2.9%	i	-62.7*	0.7%
O=C(CN1CCOCC1)Nc1nc(-c2ccccc2)cs1	11.5%	4.3	0.0%	i	18.7	1.4%
Clc1cccc(OCCOCCN2CCNCC2)c1Cl	-5.7%	-44.8	-14.7%	i	?	-4.5%
O=C(c1ccccc1)c1nn(-c2ccc(Cl)cc2)c(=O)cc1C(F)(F)F	11.2µM*	-5.1	?	?	-15.7	-6.3%
Cc1cc(Nc2cccc(Cl)c2)nc2ccc(NC(=O)c3cccnc3)cc12	?	0.1	15.8µM*	i	/	12.6µM*
COc1cccc(C(=O)Nc2ccc(-c3cn4cccnc4n3)cc2)c1OC	-0.9%	1.0	-18.7%	i	/	-4.8%
COc1cccc(-c2cnc(-c3ccncc3)nc2C2CCN(C(=O)Cc3csc(C)n3)CC2)c1	/	/	/	i	/	/
Cc1ccc(-c2nc(-c3ccccn3)no2)cc1	2µM*	2.8	-0.8%	i	10.8	12.6µM*
COc1ccccc1Cc1c(-c2cccc(Br)c2)nc2ccc(Cl)cn12	29.9%	-9.6	?	i	-50.1*	-11.7%
Cc1c(C(=O)N/N=C/c2cccs2)nnn1-c1nonc1N	1.3%	36.0*	?	i	9.2	-33.6%
COC(=O)c1c(OCCN2CCCCC2)cc(=O)n2c1CCN(Cc1cccc3nccnc13)CC2	/	/	/	i	/	/
COc1cccc(CNC(=O)Cn2c(=O)cc(C)c3c(C)nn(C)c32)c1OC	-25.6%	13.6	?	?	/	-24.9%
COc1cccc(CC2(CO)CCCN(Cc3[nH]c4ccc(C)cc4c3C)C2)c1 (configuration not stated)	25.1µM*	-1.6	?	?	-14.1	-90.3%
CC(=Cc1ccccc1)C=C1SC(=S)N(CC(=O)O)C1=O	40.8%	/	/	/	/	/
CCc1ccc(C(=O)NC(Cc2c[nH]c3ccccc23)C(=O)OCC(=O)c2ccc(Br)cc2)cc1 (configuration not stated)	/	-10.7	-4.5%	/	/	-38.0%
